Results: PubChem BioAssay AID1008 (NMMLSC, 2008)
The campaign covered roughly 190,000 compounds. About 240 (0.13%) were called active. This is one part of a sample in which actives are shown more often than they occur. Rule as the data show it: active = inhibition above about 40%.

biological target: Bcl-2-related protein A1 (Homo sapiens) (UniProt Q16548); experiment: Bfl-1/Bim complex disruptors – biochemical, multiplexed, bead-based flow cytometry, primary screen (AID 1008); details: Bim-Bfl-1 binding inhibition, at 10 µM, active compounds read high;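 also: 0% = wells without compound plus tracer and 100% = blocker peptide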
Sequence (Q16548 whole entry, looked up): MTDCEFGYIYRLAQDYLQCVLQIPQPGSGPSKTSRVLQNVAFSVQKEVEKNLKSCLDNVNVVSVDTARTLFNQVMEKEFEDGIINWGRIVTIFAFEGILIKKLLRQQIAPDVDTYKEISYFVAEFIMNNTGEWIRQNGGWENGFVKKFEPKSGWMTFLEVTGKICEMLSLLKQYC

Row | SMILES | inhibition
1 | CSCCC(NC(=O)c1cc([N+](=O)[O-])cc([N+](=O)[O-])c1)c1nc2ccccc2[nH]1 (stereo not drawn) | -16% (inactive)
2 | CSCc1cc(N2CCOCC2)nc(SCc2ccc(Cl)cc2Cl)n1 | -15% (inactive)
3 | Cc1cccc(NC(=S)NCCN(C2CCCCC2)C2CCCC2)c1 | -2% (inactive)
4 | Cc1cccc2cc(CN(C(=O)c3cccs3)c3ccccc3)c(=O)[nH]c12 | -5% (inactive)
5 | CCn1c(=S)[nH]c2sc3c(c2c1=O)CCCCC3 | 3% (inactive)
6 | COc1ccc(CN2CCNC(=O)C2CC(=O)N(C)Cc2ccccn2)cc1OC (stereo not drawn) | -2% (inactive)
7 | COCCNC(=O)Nc1ccc2nc(-c3ccco3)c(-c3ccco3)nc2c1 | 48% (active)
8 | Cc1cc(Cl)c(S(=O)(=O)NCC2CCCO2)cc1OCC(N)=O (stereo not drawn) | 48% (active)
9 | CC(=O)c1ccc(N2CCN(C(=O)c3ccc4nc[nH]c4c3)CC2)cc1 | 0% (inactive)
10 | Cc1cc(C(=O)NNC(=O)c2cccc(S(=O)(=O)N3CCOCC3)c2)c2ccccc2n1 | -6% (inactive)
11 | CCc1ccc(NC2Nc3cc(C)nn3S2)cc1 (stereo not drawn) | -1% (inactive)
12 | O=C(C1CCCO1)N1CCN(C(=S)NC2CC2)CC1 (stereo not drawn) | -4% (inactive)
13 | Cc1ccc(N(C(=O)c2ccc(CN3CCOCC3)o2)C(C(=O)NCCC(C)C)c2cccs2)c(C)c1 (stereo not drawn) | -7% (inactive)
14 | CCOC(=O)C1(CC2CCCCO2)CCN(Cc2nc(-c3cccs3)oc2C)CC1 (stereo not drawn) | -5% (inactive)
15 | COc1cc(OC)cc(-c2nnc(N(C)C(=O)c3ccncc3)s2)c1 | -10% (inactive)
16 | CCOC(=O)c1cnc2[nH]c3ccccc3n2c1=O | -8% (inactive)
17 | COC(=O)c1cc2c(ccn2C)n1C | -5% (inactive)
18 | CN1CCN(NC(=O)c2ccc(S(=O)(=O)N3CCCCCC3)cc2)CC1 | -2% (inactive)
19 | Cc1ccc(C2CCN(C(=S)Nc3cccc(Cl)c3)C2)cc1 (stereo not drawn) | -4% (inactive)
20 | O=C(CCN1C(=O)c2ccncc2C1=O)Nc1cc(F)ccc1F | -8% (inactive)
21 | Cc1cccc(Cn2cnc3c(N)c(C)c(C)cc32)c1 | -4% (inactive)
22 | CCOc1ccc(C(CC(=O)O)n2cnnn2)cc1OC (stereo not drawn) | -4% (inactive)
23 | CN(C(=O)CSc1nnc(Nc2ccccc2)s1)C1CCS(=O)(=O)C1 (stereo not drawn) | -5% (inactive)
24 | S=c1ccc2ccccc2[nH]1 | -4% (inactive)
25 | CCn1c(C(C)NC(=O)c2ccc(C)cc2)n[nH]c1=S (stereo not drawn) | 1% (inactive)

Row | SMILES | inhibition
26 | COc1ccc(S(=O)(=O)Nc2ccc(O)c(Sc3nc4ccccc4s3)c2)cc1 | 9% (inactive)
27 | C/C(CC(=O)Nc1cccc(F)c1)=N\NC(=O)C(=O)NC1CCCCC1 | 0% (inactive)
28 | CCOC(=O)CNC(=O)/C(=C\c1ccc(F)cc1)NC(=O)c1ccccc1 | -7% (inactive)
29 | COc1cc(OC)c(C(=O)OCC(=O)N2CC(=O)Nc3ccccc32)cc1OC | -1% (inactive)
30 | C=CS(=O)c1sc(Cl)c(N2CCOCC2)c1[N+](=O)[O-] (stereo not drawn) | 57% (active)
31 | COc1ccc(C(=O)CSc2nnnn2C)c(OC)c1 | -5% (inactive)
32 | Cc1ccc(NC(=O)c2ccn(C(=O)Nc3ccccc3)n2)c(C)c1 | -2% (inactive)
33 | Cc1cccc(CSc2nc3c(c(=O)n2C)SCC3)c1 | -2% (inactive)
34 | CSCC(NS(=O)(=O)c1ccc(C)cc1)C(=O)O (stereo not drawn) | -9% (inactive)
35 | CC(/C=N/NC(=O)c1cc(-c2ccc3ccccc3c2)n[nH]1)=C\c1ccco1 | 8% (inactive)
36 | Cc1cc(CNCc2c(C(=O)N(C)Cc3ccccc3)nc3ccccn23)nn1C | -6% (inactive)
37 | CCOc1cc(CNn2c(C)nnc2SCC(=O)NC(C)(C)C)ccc1OCC(=O)NC(C)(C)C | -7% (inactive)
38 | CNC(=S)N1CCC(NC(=O)C(Cc2ccc(F)cc2)NC(C)=O)CC1 (stereo not drawn) | -2% (inactive)
39 | CC(C)(C)NCCCOc1ccc(Cl)cc1C(C)(C)C | -1% (inactive)
40 | O=C(O)c1cccc(N2C(=O)Nc3ccccc3N2O)c1 | 0% (inactive)
41 | Cc1csc(Nc2ccc(Cl)cc2)[n+]1-c1ccc(Cl)cc1 | 5% (inactive)
42 | O=S(=O)(c1ccc(-c2ccccc2)cc1)N1CCCC1 | -7% (inactive)
43 | COc1ccc(S(=O)(=O)N2CCCCCC2)cc1C(=O)OCC(=O)Nc1cc(C)on1 | -1% (inactive)
44 | CCC(=O)c1ccc(OCC(O)Cn2nc(C)c(C(C)=O)c2C)cc1 (stereo not drawn) | 0% (inactive)
45 | CCc1ccc(NC(=O)C(=O)N/N=C(\C)CC(=O)NCCOC)cc1 | -3% (inactive)
46 | O=C(Nc1cccnc1)c1ccc(Cl)cc1[N+](=O)[O-] | -1% (inactive)
47 | OCCC1CN(Cc2ccc3nsnc3c2)CCN1C1CCCC1 (stereo not drawn) | -8% (inactive)
48 | Cc1ccc(-c2csc(NC(=O)Cn3[nH]c(=O)c4ccccc4c3=O)n2)cc1 | -4% (inactive)
49 | Cc1cc(Cl)ccc1NC(=S)N1CCC(C(N)=O)(N2CCCCC2)CC1 | 0% (inactive)
50 | Cc1cc(Cl)c(S(=O)(=O)NCCC(=O)O)cc1OCC(N)=O | -15% (inactive)

Row | SMILES | inhibition
51 | CCC(C)(C)NC(=O)CN(C(=O)C(=O)Nc1ccc2c(c1)OCCO2)C(C)(C)CC | 3% (inactive)
52 | CCn1c(CNC(=O)c2ccco2)nnc1SCC(=O)Nc1cccc(F)c1 | -1% (inactive)
53 | CSCc1cc(N(C)C)nc(SCc2ccc(Cl)cc2Cl)n1 | 52% (active)
54 | O=C(CCC(=O)Nc1ccccc1)N/N=C/c1ccccc1F | -4% (inactive)
55 | Nc1nc(-c2sc3nc4c(cc3c2N)CCCC4)nc(N2CCOCC2)n1 | -5% (inactive)
56 | CCCOC(=O)c1c(NC(=O)c2cnn3c2NC(c2ccccc2)CC3C(F)(F)F)sc2c1CCCC2 (stereo not drawn) | -18% (inactive)
57 | CC(C)n1c(O)c(N=Nc2ccccn2)c2ccccc21 | -1% (inactive)
58 | C/C(=C\c1ccco1)C1Nc2cccc3cccc(c23)N1 | 45% (active)
59 | O=c1[nH]c2ccccc2n2c(-c3ccccc3)nnc12 | 54% (active)
60 | COc1ccc(N(C)S(=O)(=O)c2cccc3nsnc23)cc1 | -6% (inactive)
61 | O=C(NNC(=O)C1C2CCC(C2)C1C(=O)O)c1ccc(Cl)cc1 (stereo not drawn) | -8% (inactive)
62 | CN(C)C(=O)CSc1n[nH]c(-c2ccco2)n1 | 2% (inactive)
63 | O=C(NCc1ccccn1)c1cc(-c2ccccc2Cl)on1 | 0% (inactive)
64 | CCN(C(=O)CN1CCN(Cc2ccccc2)CC1)c1c(N)n(Cc2ccccc2)c(=O)[nH]c1=O | -3% (inactive)
65 | C/C(=N\NC(=O)c1cc2c(s1)CCC(C)C2)c1cccnc1 (stereo not drawn) | 0% (inactive)
66 | O=C(O)CCS(=O)(=O)c1ccc(-c2ccccc2)cc1 | 0% (inactive)
67 | COc1cccc(CNC(=O)CCC2CCCN(Cc3ccc(OC(F)F)cc3)C2)c1 (stereo not drawn) | -4% (inactive)
68 | O=C(c1cc(=O)c2ccccc2o1)N1CCN(c2ccccc2)CC1 | 0% (inactive)
69 | COc1ccc(CNc2c(CO)cnc3c2cnn3C)cc1 | -3% (inactive)
70 | COc1cc(C(=O)NNC(=O)c2ccc(S(=O)(=O)N3CCCCC3)cc2)cc(OC)c1OC | 7% (inactive)
71 | Cc1nn(-c2ccccc2)c(NC(=O)c2cccs2)c(-c2ccc(Cl)cc2)c1=O | -7% (inactive)
72 | Cc1nnc(-c2ccc(Oc3ccc(C)c(C)c3)c([N+](=O)[O-])c2)o1 | 9% (inactive)
73 | CO/N=C/CC(=O)c1ccc(OC)cc1 | -2% (inactive)
74 | Cn1nnnc1SCC(=O)NNC(=O)c1ccc(Br)cc1 | -10% (inactive)
75 | Cc1n[nH]c(=O)n1-c1ccc(C(C)C)cc1 | -5% (inactive)

Row | SMILES | inhibition
76 | C=CCn1c2ccccc2c2nnc(SCc3[nH]c(=O)[nH]c3C(=O)CCCCC(=O)OCC)nc21 | 16% (inactive)
77 | Cc1ccc2c(c1)C1CN(C)CCC1N2C(=S)Nc1ccc(OC(F)F)cc1 (stereo not drawn) | -7% (inactive)
78 | CCOC(=O)c1sc(-c2cccc([N+](=O)[O-])c2)cc1N | -1% (inactive)
79 | COC(=O)Cn1cc(/C=C/[N+](=O)[O-])c2ccccc21 | 4% (inactive)
80 | CC1(C)C2CCC1(C)C(OC(=O)c1ccc(O)cc1)C2 (stereo not drawn) | 2% (inactive)
81 | CCOC(=O)Cc1csc(NC(=O)COc2ccc3c(C)cc(=O)oc3c2)n1 | -4% (inactive)
82 | Cc1ccnc(NC(=O)c2ccco2)n1 | -3% (inactive)
83 | COc1ccc(CNC(=O)COC(=O)/C=C/c2ccc(S(=O)(=O)N3CCOCC3)cc2)cc1 | -3% (inactive)
84 | CC1(c2ccccc2)CC(C)(C)N(C(=O)c2cc([N+](=O)[O-])cc([N+](=O)[O-])c2)c2ccccc21 (stereo not drawn) | -1% (inactive)
85 | O=C(NCc1ccccn1)c1ccc2nc(-c3ccco3)c(-c3ccco3)nc2c1 | 43% (active)
86 | CC(C)C(C)(C#N)NC(=O)CSc1nc2scc(-c3ccccc3)c2c(=O)[nH]1 (stereo not drawn) | 3% (inactive)
87 | COC(c1ccccc1)c1nnc(CCC(=O)N2CCN(CCOc3ccccc3)CC2)o1 (stereo not drawn) | -5% (inactive)
88 | Cc1ccc(/C=N/NC(=O)CNC(=O)COc2ccccc2)o1 | -12% (inactive)
89 | O=C(O)CC(Cc1ccccc1)C(=O)Nc1ccc([N+](=O)[O-])cc1 (stereo not drawn) | -14% (inactive)
90 | C=CCc1ccccc1OCC(=O)N/N=C/c1ccccc1OCC | -1% (inactive)
91 | CCc1nnc(NS(=O)(=O)c2ccc(NC(=S)NC(=O)/C=C/c3cccs3)cc2)s1 | 1% (inactive)
92 | COc1ccc(CC(=O)NCc2nnc(SCC(=O)Nc3ncc(C)s3)n2C)cc1 | -5% (inactive)
93 | O=C(O)CSc1nccc2ccccc12 | 5% (inactive)
94 | CCOC(=O)/C(C#N)=C/c1cn(CCC(=O)O)nc1-c1ccc(Br)cc1 | -9% (inactive)
95 | CCOc1ccccc1/C=N/NC(=O)CNC(=O)COc1ccccc1 | 54% (active)
96 | CCc1ccccc1NC(=O)CN(c1ccc(OC)cc1OC)S(=O)(=O)c1ccccc1[N+](=O)[O-] | -12% (inactive)
97 | Cc1c(C(=O)c2cccc([N+](=O)[O-])c2)c2ccccn2c1CCC#N | -8% (inactive)
98 | Cc1ccc(O)c(-c2cc(C(=O)Nc3c(C)n(C)n(-c4ccccc4)c3=O)[nH]n2)c1 | -2% (inactive)
